PLCg1 inh: PLC-gamma1 enzyme inhibitors, primary screen, biochemical, fluorescence, purified enzyme; 1-phosphatidylinositol 4,5-bisphosphate phosphodiesterase gamma-1 (Homo sapiens), P19174; fluorogenic substrate; inhibition, % at 12.2 µM; 0.84% of 370,000 active; AID 720700, 2013; in the data active = inhibition above about 9.5%
KLK7 zymogen act: proKLK7 zymogen activators, primary screen, biochemical, fluorescence intensity; purified proKLK7, EDANS-DABCYL substrate fluorescence; 100% is mature enzyme control, 0% vehicle; 0.9% of 370,000 active; Kallikrein-7 (Homo sapiens), P49862; activation, % at 7 µM; AID 652039, 2013;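 active = activation above the mean of all tested compounds plus 3 SD, computed per campaign excluding outliers beyond control limits, cut at about 13% in these data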
Target sequence (P49862 whole entry, looked up): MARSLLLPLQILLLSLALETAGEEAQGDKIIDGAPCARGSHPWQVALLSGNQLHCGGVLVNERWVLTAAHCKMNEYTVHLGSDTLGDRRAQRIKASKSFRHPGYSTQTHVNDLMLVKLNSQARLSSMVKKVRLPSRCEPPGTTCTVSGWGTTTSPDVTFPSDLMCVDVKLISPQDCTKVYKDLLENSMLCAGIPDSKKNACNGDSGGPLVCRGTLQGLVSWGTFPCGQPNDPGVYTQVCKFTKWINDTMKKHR
ADAM17 inh: ADAM17 inhibitors, primary screen, biochemical, QFRET; 0.83% of 370,000 active; recombinant ADAM17, EDANS/DABCYL FRET peptide cleavage; inhibition, % at 6.95 µM; Disintegrin and metalloproteinase domain-containing protein 17 (Homo sapiens), P78536;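 active = inhibition above the mean of compounds lying between control limits plus 3 SD, set per campaign, cut at about 8.5% in these data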;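 also: 0% = DMSO-only wells as the low control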
ADAM10 inh: human ADAM10 inhibitors, primary screen, biochemical, QFRET, HTS. 0.62% of 370,000 active. recombinant ADAM10, EDANS/DABCYL FRET peptide cleavage, 3 h. inhibition, % at 7 µM. Disintegrin and metalloproteinase domain-containing protein 10 (Homo sapiens), O14672;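 active = inhibition above a per-campaign cutoff equal to the mean of compounds falling between control-based bounds plus 3 SD, cut at about 20% in these data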;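 also: 0% = DMSO wells while the 100% control is not disclosed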
PLC-beta3 inh: human PLC-beta3 inhibitors, primary screen, biochemical, fluorescence. 1-phosphatidylinositol 4,5-bisphosphate phosphodiesterase beta-3 (Homo sapiens), Q01970. AID 720704, 2013. Purified PLC-beta3, fluorogenic substrate. 0.18% of 370,000 active. inhibition, % at 12.2 µM; in the data active = inhibition above about 11%;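 also: 0% = median of compound wells on plate and 100% = full blocker control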
KLK7 act conf: proKLK7 zymogen activators, confirmation, biochemical, fluorescence intensity, triplicate | 68% of 3,200 active | activation, % at 7 µM | shares compounds with KLK7 zymogen act | purified proKLK7, EDANS-DABCYL substrate fluorescence; scaled: vehicle 0, mature enzyme 100 | AID 686949, 2013;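 active = activation, as change over the incubation, above the mean of all tested compounds plus 3 SD, cut at about 13% in these data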
EDANS interfere: EDANS-DABCYL substrate optical interference, artefact control for kallikrein-7 zymogen activator project, biochemical, fluorescence intensity, high throughput; 80% of 3,200 active; shares compounds with KLK7 zymogen act; activation, % at 7 µM; no enzyme, 4 h; solvent 0%, active enzyme control 100%;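 active = activation above the all-compound mean plus 3 SD, ignoring values outside control-based bounds, cut at about 4.8% in these data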;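 also: value is the 4 h activation minus the activation read at time zero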
K7 EDANS ctr: counter-screen for kallikrein-7 activators: EDANS-DABCYL interference, dose response; shares compounds with KLK7 zymogen act; EDANS-DABCYL peptide fluorescence interference, no enzyme; EC50, µM; 20% of 250 active;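 active = compounds that raise the fluorescence signal in this interference counterscreen, with EC50 at or below 10 µM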;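 also: intact quenched peptide substrate alone read at 355 nm excitation and 520 nm emission; signal is fluorescence gain from T0 to T4 after four hours at room temperature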
Starred values were filed as active, the others as inactive; i = inactive; . = no result given. Compounds with a hit are over-represented: about 2.9% of the library has one in this group of screens.

SMILES | PLCg1 inh | KLK7 zymogen act | ADAM17 inh | ADAM10 inh | PLC-beta3 inh | KLK7 act conf | EDANS interfere | others
Cc1oc2c(O)c(O)ccc2c(=O)c1-c1ccccc1 | 0.5 | 1.1 | -0.8 | -5.7 | -4.2 | . | .
CCCC(=O)Nc1ccc2c(c1)C(=O)N(C)[C@H]1CC[C@@H](CC(=O)OC)O[C@@H]1CO2 | 0.6 | 0.7 | -1.8 | -2.1 | 1.8 | . | .
CN1CCSc2ccc(C(=O)NCc3ccccc3)cc21 | i | 42.9* | i | i | i | 5.8 | 24.1*
Cc1cc(C)c2c(n1)nn1c(NCCN3CCOCC3)cc(C)nc21 | i | 33.4* | i | i | i | 40.3* | 31.9* | K7 EDANS ctr=>69.5
CCCCCn1c(=NC(C)=O)c(C#N)cc2c(=O)n3ccccc3nc21 | -83.6 | 6.2 | -181.3 | i | -115.6 | . | .
O=C1c2ccccc2NC(c2cccc(O)c2)N1c1ccccc1 (stereo not given) | -474.1 | 44.4* | -267.4 | i | i | 12.1 | 15.1*
COC(CNC(=O)c1ccc2nc(-c3ccccc3)c(-c3ccccc3)nc2c1)OC | -28.8 | -8.4 | -77.9 | -265.6 | -39.8 | . | .
N=c1c(C(=O)NCc2ccc(F)cc2)cc2c(=O)n3ccccc3nc2n1Cc1cccnc1 | -400.6 | 26.3* | i | i | i | -5.5 | -8.1
O=C(Oc1ccc2c3c(c(=O)oc2c1)CCC3)c1ccco1 | i | 577.5* | i | i | i | 774.1* | 820.1*
CCOC(=O)c1cc(C(=O)OCC)c2ccccn2c1=O | i | 55.4* | i | i | i | 57.2* | 67.6*
Cc1cc(=O)oc2cc(NC(=O)c3ccccc3C(=O)O)ccc12 | i | 53.9* | i | i | i | 14.1* | 15.8*
CCNC(=O)COC(=O)c1cc(-c2ccco2)nc2ccccc12 | i | 120.7* | -156.5 | -455.5 | i | 16.5* | 18.5*
O=c1oc2cc(O)ccc2c2c1CCCC2 | i | 57.8* | i | i | i | 59.9* | 70.4*
COc1ccccc1NC(=S)OCCN1CCCC12CCC(c1ccccc1)CC2 (stereo not given) | 4.5 | . | -8.4 | -4.5 | -4.0 | . | .
O=[N+]([O-])c1ccccc1N/N=C/c1c[nH]c2ccccc12 | 4.9 | 0.2 | -1.8 | -3.2 | 1.4 | . | .
O=C1C=CC(=Nc2ccc(F)cc2)O1 | 1.1 | -0.6 | -2.0 | -3.3 | -5.1 | . | .
O=C(Cc1cc(=O)oc2cc(O)ccc12)N[C@@H](Cc1c[nH]c2ccccc12)C(=O)O | -238.2 | 15.7* | -255.7 | i | -324.0 | 90.5* | 90.2*
Cc1csc(SCC(=O)c2cc(C)n(Cc3cccs3)c2C)n1 | 0.2 | 0.4 | 2.4 | 7.4 | -3.6 | . | .
CC1(C)C=Cc2ccc(O)c(C(=O)/C=C/c3ccccc3)c2O1 | 0.7 | . | 2.4 | 4.6 | 3.9 | . | .
C[C@@H]1CCCN1c1cccc2c1S(=O)(=O)N(C1CC1)CCCO2 | -4.0 | 0.9 | -2.1 | -10.6 | -8.9 | . | .
CCCCN(CC)CCNC(=O)CCC(=O)Nc1ccc2nc(N3CCN(C)CC3)cc(C)c2c1 | i | 78.3* | i | i | i | 106.5* | 115.0*
COC(=O)[C@H]1C[C@@]2(N3CCCCC3)c3ccccc3N(C(=O)OC(C)(C)C)[C@H]2N1C(=O)OC(C)(C)C | 2.9 | -0.2 | 1.4 | 4.8 | 6.8 | . | .
O=C(Nc1ccc2ccccc2c1)NC1CCCCN(Cc2cccc(Cl)c2)C1=O (stereo not given) | 0.2 | 0.1 | 0.9 | 9.1 | -0.2 | . | .
C=CCNC(=O)Nc1ccc2c(c1)[C@]1(CC(=O)N(CC(C)C)C1c1ccccc1)C(=O)N2C (stereo not given in full) | 0.5 | 0.5 | -5.5 | -10.8 | -2.8 | . | .
O=C1CC(C(=O)N2CCOCC2)C2(CCCC2)O1 (stereo not given) | -3.9 | -0.4 | -3.7 | 2.8 | -2.2 | . | .
SMILES | PLCg1 inh | KLK7 zymogen act | ADAM17 inh | ADAM10 inh | PLC-beta3 inh | KLK7 act conf | EDANS interfere | others
COC(=O)[C@]12C[C@H](CC(=O)N3CCCCC3)C(=O)N(Cc3cccc4ccccc34)C1=C[C@H](C(C)C)O[C@@H]2C1CC1 | -0.2 | 1.2 | 1.1 | 9.3 | 2.0 | . | .
COc1ccc(-n2nc3ccc(N)cc3n2)cc1Cl | i | 52.7* | -118.9 | -289.8 | i | 75.1* | 75.4*
Cc1cc(=O)oc2cc(NC(=O)c3ccccc3Cl)ccc12 | -184.3 | 12.8* | -416.9 | i | -287.4 | 12.5 | 12.4*
Cn1nnnc1Sc1ncnc2scc(-c3ccccc3C(F)(F)F)c12 | -1.2 | 0.9 | 0.9 | -0.8 | 1.8 | . | .
CC[C@]12c3[nH]c4cc(-c5ccco5)ccc4c3CCN1C(=O)[C@@H](CC(=O)NC(C)(C)C)C[C@@H]2C(=O)N1CCN(C(=O)C2CC2)CC1 | i | 144.3* | -180.8 | i | i | 203.4* | 162.5*
CSc1ccccc1NC(=O)Nc1ccc(F)c(Cl)c1 | 1.9 | -0.3 | 3.0 | 14.7 | 6.6 | . | .
Cc1nn(-c2ccccn2)c2nc(-c3cccs3)cc(C(=O)N3CCOCC3)c12 | i | 23.4* | i | i | i | 31.6* | 26.0* | K7 EDANS ctr=>69.5
Cc1cc(Nc2cccc(F)c2)nc(-c2ccccc2O)n1 | -252.9 | 196.5* | 1.7 | 12.6 | -278.2 | 12.7* | -68.9 | K7 EDANS ctr=>69.5
CC(=O)COc1ccc2cc(-c3ccccc3)c(=O)oc2c1 | i | 22.8* | i | i | i | 57.2* | 72.9*
COc1ccc2c(c1)c[n+](C)c1c3cc(OC)c(OC)cc3ccc21 | -19.9 | -1.5 | -6.2 | -26.6 | -26.3 | . | .
CNc1cncc(-c2ccccc2CO)n1 | -383.4 | 25.9* | i | i | i | 11.9 | 14.7*
Cc1ccc(Cn2c(=N)c(C(=O)NCC3CCCO3)cc3c(=O)n4cccc(C)c4nc32)cc1 (stereo not given) | -358.7 | 2.0 | i | i | i | . | .

Screening results: PubChem BioAssay, The Scripps Research Institute Molecular Screening Center
